About 79,000 compounds went through this panel and 15% of them were active in at least one assay; those are over-represented in the sample as a whole. Calls of active or inactive are those of the source. Cut-off read from the data, not from the text of the source: active = growth inhibition above about 70%; inactive = the rest.
Key:
[1] = NCI Yeast Anticancer Drug Screen. Data for the rad52 strain (AID 147);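 note: 0% = growth of vehicle-treated control cultures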; conditions: S. cerevisiae rad52 mutant growth inhibition, active compounds read high
How it was run: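 Growth of repair-deficient yeast cells was compared between compound-treated and vehicle-treated cultures to give percent inhibition.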

[2] = NCI Yeast Anticancer Drug Screen. Data for the wt1 strain (AID 149);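 note: 0% = growth of vehicle-treated wt1 cultures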; conditions: S. cerevisiae wt1 strain (SPY 50644) growth inhibition, active compounds read high
How it was run: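 Compounds are added to wt1 yeast cultures. Growth is then measured. Inhibition is expressed relative to vehicle-treated controls.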

[3] = NCI Yeast Anticancer Drug Screen. Data for the rad50EPP+ strain (AID 151);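 note: 0% = growth of vehicle-treated control cultures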; conditions: S. cerevisiae rad50 mutant strain, active compounds read high
How it was run: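 Measured: growth inhibition of rad50EPP+ yeast. Reference: vehicle-treated controls. Screen uses strains with defined genetic alterations in DNA damage repair or cell cycle control.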

[4] = NCI Yeast Anticancer Drug Screen. Data for the mgt1 strain (AID 153); conditions: S. cerevisiae mgt1 mutant growth inhibition, active compounds read high
How it was run: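 Compounds were applied to mgt1 mutant yeast, and growth was then compared against vehicle-treated control cultures to give percent inhibition.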

[5] = NCI Yeast Anticancer Drug Screen. Data for the rad50 strain (AID 155);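 note: 0% = growth of vehicle-only cultures of the same strain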; conditions: S. cerevisiae rad50 strain growth inhibition, active compounds read high
How it was run: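 Inhibition values express reduced yeast growth in compound-treated cultures relative to vehicle-treated controls.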

[6] = NCI Yeast Anticancer Drug Screen. Data for the mec2-1 strain (AID 157); conditions: S. cerevisiae mec2-1 strain, active compounds read high
How it was run: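 Compounds were applied to mec2-1 yeast cells. Their growth was then compared with that of vehicle-treated cultures to give growth inhibition.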

[7] = NCI Yeast Anticancer Drug Screen. Data for the rad14 strain (AID 159);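 note: 0% = growth of vehicle-treated control cultures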; conditions: S. cerevisiae rad14 strain growth inhibition, active compounds read high
How it was run: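 A mutant yeast strain defective in DNA damage repair is treated with compound; inhibition of its growth is scored against untreated, vehicle-exposed cultures.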

[8] = NCI Yeast Anticancer Drug Screen. Data for the sgs1 mgt1 strain (AID 161);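 note: 0% = growth of cultures given vehicle only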; conditions: S. cerevisiae sgs1 mgt1 strain, active compounds read high
How it was run: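 Growth of a repair-deficient yeast mutant was monitored after compound treatment and expressed as inhibition relative to vehicle-treated cultures.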

[9] = NCI Yeast Anticancer Drug Screen. Data for the CLN2oe strain (AID 163);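 note: 0% = growth of vehicle-only control cultures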; conditions: S. cerevisiae CLN2oe strain, active compounds read high
How it was run: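 Cells of an engineered yeast line with disturbed cell-cycle regulation are treated with compound. Inhibition of growth is then calculated relative to the vehicle-treated reference.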

[10] = NCI Yeast Anticancer Drug Screen. Data for the cln2 rad14 strain (AID 165);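 note: 0% = growth equal to vehicle treated cultures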; conditions: S. cerevisiae cln2 rad14 strain, active compounds read high
How it was run: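 Strain: cln2 rad14 yeast, altered in cell cycle control and DNA damage repair. Read-out: growth inhibition vs vehicle.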

[11] = NCI Yeast Anticancer Drug Screen. Data for the bub3 strain (AID 167); conditions: S. cerevisiae bub3 mutant strain, active compounds read high
How it was run: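 Steps: expose the mutant yeast strain to compound; grow alongside vehicle-treated cultures; measure growth; express inhibition against the vehicle cultures.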

[12] = NCI Yeast Anticancer Drug Screen. Data for the wt2 strain (AID 169);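 note: 0% = growth of vehicle-treated yeast cultures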; conditions: S. cerevisiae wt2 strain growth inhibition, active compounds read high
How it was run: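 Growth of compound-treated yeast is measured and expressed as inhibition relative to vehicle-only controls.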

[13] = NCI Yeast Anticancer Drug Screen. Data for the mlh1 strain (AID 171);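 note: 0% = growth of vehicle-treated control cultures of the same strain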; conditions: S. cerevisiae mlh1 strain growth inhibition, active compounds read high
How it was run: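 Test agents were incubated with yeast bearing a defined DNA damage repair or cell cycle control alteration; values are growth inhibition normalised to vehicle-treated cultures.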

[14] = NCI Yeast Anticancer Drug Screen. Data for the sgs1 strain (AID 173);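 note: 0% = growth of vehicle-only control cultures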; conditions: S. cerevisiae sgs1 mutant, active compounds read high
How it was run: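 Strain with an altered DNA repair or cell cycle pathway exposed to compound. Growth then measured. Value = inhibition versus vehicle control.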

[15] = NCI Yeast Anticancer Drug Screen. Data for the mlh1 rad18 strain (AID 175); conditions: S. cerevisiae mlh1 rad18 strain growth inhibition, active compounds read high
How it was run: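 A repair-deficient yeast strain is exposed to test compound, and growth is scored relative to vehicle-treated controls.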

[16] = NCI Yeast Anticancer Drug Screen. Data for the rad18 strain (AID 177); conditions: S. cerevisiae rad18 mutant growth inhibition, active compounds read high
How it was run: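 DNA-repair-defective yeast; compound treatment; growth inhibition scored against vehicle.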

[17] = at 5.0 µM (retest, dose inferred, filed as 0.5)
[18] = at 50.0 µM (retest, dose inferred, filed as 5.0)

Measured: growth inhibition

COC(=O)C(Cl)(Cl)N=Nc1c(Cl)cc(Cl)c(C)c1Cl
inactive: [1]; at 1.2 µM -14% | [2]; at 1.2 µM -12% | [2]; at 3.7 µM 52% | [3]; at 1.2 µM 12% | [4]; at 1.2 µM -50% | [4]; at 3.7 µM 20% | [5]; at 1.2 µM -34% | [5]; at 3.7 µM 46% | [5]; [17] 49% | [6]; at 1.2 µM -40% | [6]; at 3.7 µM 68% | [6]; [17] 54% | [7]; at 1.2 µM -51% | [7]; at 3.7 µM 59% | [8]; [17] 14% | [8]; [18] 69% | [9]; at 1.2 µM 36% | [9]; at 3.7 µM 22% | [10]; [17] 2% | [10]; [18] -66% | [11]; at 1.2 µM -32% | [11]; at 3.7 µM 11% | [11]; [17] 5% | [11]; [18] -28% | [12]; at 1.2 µM -3% | [13]; at 1.2 µM -34% | [13]; at 3.7 µM 6% | [14]; at 1.2 µM 10% | [15]; [17] 59% | [16]; at 1.2 µM 28%
active: [1]; at 3.7 µM 83% | [1]; at 11.0 µM 97% | [1]; at 33.0 µM 98% | [1]; at 100.0 µM 97% | [2]; at 11.0 µM 99% | [2]; at 33.0 µM 99% | [2]; at 100.0 µM 99% | [3]; at 3.7 µM 83% | [3]; at 11.0 µM 99% | [3]; at 33.0 µM 99% | [3]; at 100.0 µM 99% | [4]; at 11.0 µM 96% | [4]; at 33.0 µM 98% | [4]; at 100.0 µM 99% | [5]; at 11.0 µM 96% | [5]; at 33.0 µM 92% | [5]; [18] 99% | [5]; at 50.0 µM 92.5% | [5]; at 100.0 µM 96% | [6]; at 11.0 µM 97% | [6]; at 33.0 µM 98% | [6]; [18] 99% | [6]; at 50.0 µM 91.3% | [6]; at 100.0 µM 98% | [7]; at 11.0 µM 80% | [7]; at 33.0 µM 99% | [7]; at 100.0 µM 98% | [8]; at 50.0 µM 91.9% | [9]; at 11.0 µM 97% | [9]; at 33.0 µM 99% | [9]; at 100.0 µM 99% | [10]; at 50.0 µM 88.2% | [11]; at 11.0 µM 92% | [11]; at 33.0 µM 98% | [11]; at 50.0 µM 93.2% | [11]; at 100.0 µM 98% | [12]; at 3.7 µM 89% | [12]; at 11.0 µM 99% | [12]; at 33.0 µM 99% | [12]; at 100.0 µM 99% | [13]; at 11.0 µM 96% | [13]; at 33.0 µM 100% | [13]; at 100.0 µM 100% | [14]; at 3.7 µM 88% | [14]; at 11.0 µM 87% | [14]; at 33.0 µM 99% | [14]; at 100.0 µM 100% | [15]; [18] 99% | [15]; at 50.0 µM 93.2% | [16]; at 3.7 µM 87% | [16]; at 11.0 µM 96% | [16]; at 33.0 µM 98% | [16]; at 100.0 µM 99%

CCCCCCCC/C=C\CCCCCCCCN
inactive: [1]; at 1.2 µM 4% | [1]; at 3.7 µM 0% | [1]; at 11.0 µM -10% | [2]; at 1.2 µM 13% | [2]; at 3.7 µM 17% | [2]; at 11.0 µM 9% | [3]; at 1.2 µM 17% | [3]; at 3.7 µM 21% | [3]; at 11.0 µM 21% | [4]; at 1.2 µM 18% | [4]; at 3.7 µM 30% | [4]; at 11.0 µM 22% | [5]; at 1.2 µM -1% | [5]; at 3.7 µM -7% | [5]; [17] 30% | [5]; at 11.0 µM -15% | [5]; [18] 64% | [6]; at 1.2 µM 1% | [6]; at 3.7 µM 15% | [6]; [17] 45% | [6]; at 11.0 µM -18% | [6]; [18] 30% | [7]; at 1.2 µM -22% | [7]; at 3.7 µM -21% | [7]; at 11.0 µM -19% | [8]; [17] -68% | [9]; at 1.2 µM 17% | [9]; at 3.7 µM 11% | [9]; at 11.0 µM 28% | [10]; [17] 42% | [11]; at 1.2 µM 0% | [11]; at 3.7 µM 14% | [11]; [17] -10% | [11]; at 11.0 µM 14% | [12]; at 1.2 µM -7% | [12]; at 3.7 µM -1% | [12]; at 11.0 µM -24% | [13]; at 1.2 µM -16% | [13]; at 3.7 µM -16% | [13]; at 11.0 µM -17% | [14]; at 1.2 µM -3% | [14]; at 3.7 µM -11% | [14]; at 11.0 µM -15% | [15]; [17] 26% | [15]; [18] 27% | [16]; at 1.2 µM -1% | [16]; at 3.7 µM 7% | [16]; at 11.0 µM -13%
active: [1]; at 33.0 µM 98% | [1]; at 100.0 µM 97% | [2]; at 33.0 µM 98% | [2]; at 100.0 µM 98% | [3]; at 33.0 µM 96% | [3]; at 100.0 µM 97% | [4]; at 33.0 µM 99% | [4]; at 100.0 µM 98% | [5]; at 33.0 µM 96% | [5]; at 50.0 µM 91.2% | [5]; at 100.0 µM 96% | [6]; at 33.0 µM 98% | [6]; at 50.0 µM 92.5% | [6]; at 100.0 µM 98% | [7]; at 33.0 µM 97% | [7]; at 100.0 µM 97% | [8]; [18] 98% | [8]; at 50.0 µM 93% | [9]; at 33.0 µM 98% | [9]; at 100.0 µM 97% | [10]; [18] 96% | [10]; at 50.0 µM 90% | [11]; at 33.0 µM 97% | [11]; [18] 97% | [11]; at 50.0 µM 91% | [11]; at 100.0 µM 96% | [12]; at 33.0 µM 98% | [12]; at 100.0 µM 97% | [13]; at 33.0 µM 97% | [13]; at 100.0 µM 97% | [14]; at 33.0 µM 97% | [14]; at 100.0 µM 96% | [15]; at 50.0 µM 91.3% | [16]; at 33.0 µM 97% | [16]; at 100.0 µM 97%
